Reference: PubChem BioAssay (NCI)
About 79,000 compounds went through this panel and 15% of them were active in at least one assay; those are over-represented in the sample as a whole. Activity calls are given as the source filed them. Rule as the data show it: active = growth inhibition above about 70%; inactive = the rest.

What was measured:
[1] = NCI Yeast Anticancer Drug Screen. Data for the rad50 strain (AID 155);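 also: 0% = growth of vehicle-only cultures of the same strain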; conditions: S. cerevisiae rad50 strain growth inhibition; at 50.0 µM; active compounds read high
In short: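 Relative growth inhibition (compound vs vehicle) was measured in yeast with a defined repair-gene alteration.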

[2] = NCI Yeast Anticancer Drug Screen. Data for the mec2-1 strain (AID 157); conditions: S. cerevisiae mec2-1 strain, at 50.0 µM, active compounds read high
In short: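 Compounds were applied to mec2-1 yeast cells. Their growth was then compared with that of vehicle-treated cultures to give growth inhibition.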

[3] = NCI Yeast Anticancer Drug Screen. Data for the sgs1 mgt1 strain (AID 161);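 also: 0% = growth of cultures given vehicle only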; conditions: S. cerevisiae sgs1 mgt1 strain, at 50.0 µM, active compounds read high
In short: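 This yeast growth screen uses a strain with defined DNA-repair lesions; compound-treated growth is compared with vehicle-treated growth.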

[4] = NCI Yeast Anticancer Drug Screen. Data for the cln2 rad14 strain (AID 165);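 also: 0% = growth equal to vehicle treated cultures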; conditions: S. cerevisiae cln2 rad14 strain, at 50.0 µM, active compounds read high
In short: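 Strain: cln2 rad14 yeast, altered in cell cycle control and DNA damage repair. Read-out: growth inhibition vs vehicle.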

[5] = NCI Yeast Anticancer Drug Screen. Data for the bub3 strain (AID 167); conditions: S. cerevisiae bub3 mutant strain, at 50.0 µM, active compounds read high
In short: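 Screening used yeast with an engineered genetic alteration affecting cell cycle control. Compound-exposed cultures were compared with vehicle cultures, and reduced growth was taken as inhibition.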

[6] = NCI Yeast Anticancer Drug Screen. Data for the mlh1 rad18 strain (AID 175); conditions: S. cerevisiae mlh1 rad18 strain growth inhibition; at 50.0 µM; active compounds read high
In short: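 A repair-deficient yeast strain is exposed to test compound, and growth is scored relative to vehicle-treated controls.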

Measured: growth inhibition

N#CCCOC(=O)Nc1ccccc1
inactive: [1] 21.9% | [2] 2.4% | [3] -6.7% | [4] -40.6% | [5] -8.3% | [6] 0.6%

NCCCNC/C=C/CNCCCN
inactive: [1] 25.8% | [2] -0.5% | [3] 2.7% | [4] 11.2% | [5] -0.8% | [6] -2.45%

CC(=O)CCCO
inactive: [1] -1.6% | [2] -5.75% | [3] -0.8% | [4] -9.4% | [5] 19.1% | [6] -0.9%

O=C(NNC1=NCCN1Cc1ccccc1)c1cccc(Cl)c1
inactive: [1] -6.1% | [2] -25.4% | [3] 13.3% | [4] 14.6% | [5] -0.8% | [6] 2.15%

O=S(=O)(Cc1ccccc1)C(I)c1ccccc1 (configuration not stated)
inactive: [2] 55.9% | [3] 65.5% | [4] 51% | [5] 60.7%
active: [1] 82.2% | [6] 73%

CN(C)c1ccc(C=C(c2ccc(N)cc2)c2ccc(N)cc2)cc1
inactive: [1] 9.25% | [2] -1.05% | [3] 24.3% | [4] -0.6% | [5] 52.4% | [6] 20.6%

c1ccc2[nH]c3[nH]c4[nH]c5ccccc5[nH]c4[nH]c3[nH]c2c1
inactive: [1] -29.2% | [2] -9.2% | [3] -20.6% | [4] -6.2% | [5] -8.5% | [6] -11.8%

c1ccc2c(c1)c1c(n2CCOCCN2CCCC2)CCCC1
inactive: [1] 21.6% | [2] 2.6% | [3] 2.45% | [4] 27% | [5] 0% | [6] -55.8%

Cc1ccc2c(c1)C1(c3ccccc3)Oc3ccc(C)cc3C(c3ccccc3)(O2)O1
inactive: [1] 12.2% | [2] 5.75% | [3] 10.7% | [4] 25.3% | [5] -4.9% | [6] -7.2%

CC[O-].CC[O-].O=C([CH-]C(=O)c1ccccc1)CCCCCCC(=O)[CH-]C(=O)c1ccccc1.[Ti+4]
inactive: [1] -39.5% | [2] -13.7% | [3] -33.5% | [4] -4.7% | [5] 4.95% | [6] -17.7%

Cc1ccc(-c2nnc(C)o2)cc1
inactive: [1] 5.55% | [2] -6.65% | [3] -7.85% | [4] -35.6% | [5] 13.3% | [6] 6.2%

COC(=O)C(CO)NC(=O)C(CC(C)C)NC(=O)C(CC(C)C)NC(=O)OCc1ccccc1 (configuration not stated)
inactive: [1] 34.6% | [2] 4.5% | [3] 16.6% | [4] 11.6% | [5] -5.1% | [6] 13.2%

NNC(=O)C(=O)N/N=C(/CC1(O)C(=O)Nc2ccccc21)c1ccc(Cl)cc1Cl (configuration not stated)
inactive: [1] -0.9% | [2] 4% | [3] -15.9% | [4] -53.4% | [5] 0.75% | [6] -1.95%

O=C(CCn1ccnc1[N+](=O)[O-])NCCCn1ccnc1[N+](=O)[O-]
inactive: [1] -24.1% | [2] -2.15% | [3] -42.4% | [4] -1% | [5] -34.4% | [6] -52.2%

CC(C)c1ccc(N=Nc2ccc(N(C)C)cc2)cc1
inactive: [1] 4.2% | [2] 1.85% | [3] -4.55% | [4] -17.9% | [5] -4.7% | [6] -5.65%

CC(=O)NC1C(OC(C)C(=O)NC(C)C(=O)NC(CCC(=O)NCCCCCNc2ccc([N+](=O)[O-])c3[nH]c4ccccc4c(=O)c23)C(N)=O)C(O)C(CO)OC1(C)OCc1ccccc1 (configuration not stated)
inactive: [1] 13% | [2] 13.1% | [3] 27.2% | [4] 23.9% | [5] 19.9% | [6] 32.9%

NC(=O)ON=C1CCN(Cc2ccccc2)CC1
inactive: [1] 30.4% | [2] 15.4% | [3] 10.7% | [4] 18.9% | [5] 10.2% | [6] 21.4%

COc1ccc(OC)c(NC(=O)CCCC(=O)C(C#N)c2ccccc2C)c1 (configuration not stated)
inactive: [1] 13.1% | [2] -4.9% | [3] -3.15% | [4] 11.2% | [5] 0.2% | [6] 2.05%

C=CNC(=S)n1nc(-c2ccccc2NC(=O)C(F)(F)F)c(=O)n(C(=S)NC=C)c1=S
inactive: [1] 31.4% | [2] 38.5% | [3] 30.4% | [4] -0.55% | [5] -9.1% | [6] 24.9%

CN1CCCC1
inactive: [1] 2.05% | [2] 8.8% | [3] -2.15% | [4] 1.1% | [5] 16.6% | [6] -8.2%

O=C1NCCN1CCCl
inactive: [1] 0.7% | [2] -1.25% | [3] -5.15% | [4] 1.5% | [5] 1.65% | [6] 6.25%

CC1=C[P+](c2ccccc2)(c2ccccc2)c2ccccc2O1
active: [5] 72.3%
inactive: [1] 58% | [2] 57.6% | [3] 66.8% | [4] 34.6% | [6] 63.1%

CC(=O)Nc1c(C)cc(S(=O)(=O)O)cc1C
inactive: [1] 6.25% | [2] -0.1% | [3] -8.65% | [4] -58.7% | [5] 28.6% | [6] -18.5%

CCCCCc1ccccc1OCC1CO1 (configuration not stated)
inactive: [1] 6.75% | [2] -9.15% | [3] -17.6% | [4] 11.6% | [5] 5.1% | [6] 27.2%

Cc1cc(N(CCC#N)CCC#N)ccc1C=Nc1ccc(C(=O)NN2C(=O)/C(=C/c3ccc(N(CCC#N)CCC#N)cc3)N=C2c2cc([N+](=O)[O-])ccc2Cl)cc1
inactive: [1] 17.9% | [2] 10.1% | [3] 2.6% | [4] 24% | [5] 4.7% | [6] 7.8%

CN(C(=O)c1cccs1)C(=S)N1CCN(c2ccccn2)CC1
inactive: [1] -84.2% | [2] -57.6% | [3] -2.4% | [4] -11.8% | [5] -7.85% | [6] -29.6%

O=C1c2ccccc2Cc2ccc(O)cc21
inactive: [1] 47.1% | [2] 21.3% | [3] 11.1% | [4] 10.3% | [5] 11.8% | [6] 10.8%

C1CSCCCSCCSCCCSC1
inactive: [1] -15.1% | [2] -9.45% | [3] 3.6% | [4] 5.3% | [5] 0.2% | [6] 4.45%

CCCCCCCCOCC1S(=O)(=O)OCCOS1(=O)=O
inactive: [1] -48.2% | [2] -17.6% | [3] -50.7% | [4] -53.8% | [5] -24.4% | [6] -2.3%

C=CCS(=O)(=O)c1ccc(Cl)cc1
inactive: [1] 1.95% | [2] 2.25% | [3] -20.5% | [4] -24.6% | [5] 0.95% | [6] -22.2%

O=C(OCc1ccccc1)C1(O)CCCCC1
inactive: [1] -5.6% | [2] -16.2% | [3] -6.25% | [4] -2.7% | [5] -5% | [6] -7.4%

CCCCCCCCCCCCCCCCCCOC(=O)C1CCCN1 (configuration not stated)
inactive: [1] -10% | [2] 22.9% | [3] 12.8% | [4] 3.15% | [5] 12.4% | [6] 8.6%

NC(N)=NC1CCc2ccccc2C1 (configuration not stated)
inactive: [1] 4.4% | [2] -2.85% | [3] -4% | [4] -5.1% | [5] -0.6% | [6] -5.1%

CC(C)C(NC(=O)c1cnc2ccccc2n1)C(=O)O (configuration not stated)
inactive: [1] -8.15% | [2] -5.5% | [3] 0.4% | [4] -51.7% | [5] 6.35% | [6] 7.75%

O=C1CC(O)C2C(=O)c3c(c(Cl)c4ccccc4c3O)C(=O)C2C1 (configuration not stated)
inactive: [1] 12.1% | [2] 12.4% | [3] 10.2% | [4] 4.75% | [5] 3.85% | [6] 20.3%

C(=C\c1ncc(-c2ccccc2)cc1-c1ccccc1)/c1ccccc1
inactive: [1] -12.3% | [2] -20.8% | [3] 5.8% | [4] -6.8% | [5] 0.75% | [6] -1.9%

CCOC(=O)c1ccc(NC(=O)/C=C/c2ccccc2)cc1
inactive: [1] -4.55% | [2] 11.4% | [3] 17.4% | [4] -24.3% | [5] 30.1% | [6] 6.3%

CNCc1cccc(OC)c1OC
inactive: [1] -1.05% | [2] -5.4% | [3] -2.35% | [4] -0.6% | [5] 16.2% | [6] -2.7%

C/C(=N\N)c1ccc(-c2ccccc2)cc1
inactive: [1] 10.6% | [2] 8.9% | [3] 6.45% | [4] -32.8% | [5] -30.7% | [6] -5.4%

O=C(O)c1ccc(C(=O)C2CC(C(=O)O)CCC2S(=O)(=O)O)cc1 (configuration not stated)
inactive: [1] -10.1% | [2] 11.8% | [3] -19.8% | [4] -30.6% | [5] -0.4% | [6] 17.1%

CC1SC2(C(=O)N(CN3CCCCC3)c3ccccc32)N(c2ccccc2)C1=O (configuration not stated)
inactive: [1] 15.4% | [2] -0.45% | [3] -30.9% | [4] -0.8% | [5] 3.9% | [6] -0.1%

CC1CSC(=S)N1C(=O)N1C(=S)SCC1C (configuration not stated)
inactive: [1] -42.4% | [2] -56.8% | [3] -52.9% | [4] -10.8% | [5] -43.9% | [6] -35.5%

CCOC(=O)CSc1ncnc2nc[nH]c12
inactive: [1] 31.2% | [2] -9.35% | [3] -6% | [4] 6.25% | [5] 17% | [6] 9.75%

CCCS(=O)(=O)N/N=C(\C)c1cccs1
inactive: [1] 3.65% | [2] -8.1% | [3] 3.25% | [4] -35.5% | [5] 1.35% | [6] -4.2%

CCC1(CC)C(=O)NN(C(=O)c2ccccc2)C1=O
inactive: [1] 19.3% | [2] -20.1% | [3] 28.4% | [4] 13.6% | [5] -4.45% | [6] -43.4%

CC(C)(CNC(=O)C12CC3CC(CC(C3)C1)C2)NC(=O)C12CC3CC(CC(C3)C1)C2
inactive: [1] 15.9% | [2] 12.5% | [3] 14.1% | [4] 11.1% | [5] 0.85% | [6] 27.8%

N/N=C(\C(=O)Nc1c(Cl)cc([N+](=O)[O-])cc1Cl)C(c1cnc2ccc([N+](=O)[O-])cc2n1)[N+](=O)[O-] (configuration not stated)
inactive: [1] -38.7% | [2] 0.7% | [3] 10.4% | [4] 15.1% | [5] -23.5% | [6] -26.6%
